# PubChem BioAssay AID576 (NMMLSC, 2007)
# Out of some 24,000 compounds screened, about 150 (0.62%) were called active.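 How the source made its calls: active means fluorescence ratio above 2.44, which is 1 plus 3 SD of all ratios; inconclusive means signal too bright to measure linearly, ratio around 10 or more; inactive means fluorescence ratio below 2.44.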 The list comes from a sample in which actives are over-represented; it also holds similar structures and randomly drawn compounds.
# Experiment: compound autofluorescence on Jurkat cells, primary screen, artefact control for VLA-4 allosteric ligand project, cell-based, flow cytometry (AID 576);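 further: green fluorescence of cells measured with 488 nm excitation and 530 nm emission; tested at 10 µM compound in the well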
# Conditions: active compounds read high, 1 = vehicle-only cell background
row,SMILES,fluorescence ratio
1,Cc1nc(N2CCN(c3ncccn3)CC2)c2oc3ccccc3c2n1,1.15 (inactive)
2,CCN(CC(=O)Nc1ccc2c(c1)OCCO2)Cc1cc(=O)oc2cc(C)c(C)cc12,1.06 (inactive)
3,Fc1ccc2nc(Nc3nc4c(s3)CCCC4)sc2c1,4.43 (active)
4,Cc1nc(C)c2c(c1C(F)(F)F)-c1ccccc1C2(F)F,1.11 (inactive)
5,CCn1ncc(C2=NOC(C(=O)N3CCN(c4ccccc4)CC3)C2)c1C (stereo unspecified),1.1 (inactive)
6,O=C(O)C1CCCN(S(=O)(=O)c2cccc3cccnc23)C1 (stereo unspecified),0.95 (inactive)
7,Cc1c(C(=O)NCCN2CCOCC2)sc2nc(-c3ccc(F)cc3)cn12,1.22 (inactive)
8,O=C(Nn1cc(C(=O)N2CCN(c3ccccc3F)CC2)c2ccccc2c1=O)c1cnccn1,1.02 (inactive)
9,CCn1c(CSc2ncccn2)nnc1SCC(=O)N1c2ccccc2CC1C (stereo unspecified),1 (inactive)
10,CCOc1ccc(-c2nnc3ccc(SC)nn23)cc1,0.96 (inactive)
11,Cc1cc(NC(=O)CN2CCC(O)(c3cccc(F)c3)CC2)no1,1.02 (inactive)
12,COc1ccc(C2C(C(=O)N3CCN(c4ccc(OC)cc4)CC3)c3ccccc3C(=O)N2C)cc1 (stereo unspecified),1.1 (inactive)
13,Cc1ccccc1CSc1nnc(Cn2c(=O)sc3ccccc32)n1C,0.88 (inactive)
14,CCOC(=O)C1CCCN(C(=O)C2CCN(c3nnc(-n4cccc4)s3)CC2)C1 (stereo unspecified),1.06 (inactive)
15,Cc1c(C(=O)Nc2ccccc2Cl)oc2ccc(S(=O)(=O)N3CCC4(CC3)OCCO4)cc12,0.97 (inactive)
16,CC(=O)c1c(N2CCOCC2)nc(=S)n(Cc2ccccc2)c1C,1.3 (inactive)
17,CCOc1ccc(CNC(=O)C2CC(=O)N(C3CCCC3)C2)cc1OC (stereo unspecified),0.92 (inactive)
18,CCC1CCCCN1CCNS(=O)(=O)c1ccc2c(c1)CCN2C(C)=O (stereo unspecified),1.02 (inactive)
19,Cn1nnnc1SCc1cc(=O)[nH]c2ccccc12,1.06 (inactive)
20,O=C(CN1C(=O)C2C3C=CC(C3)C2C1=O)NCCc1ccccc1Cl (stereo unspecified),1.19 (inactive)
21,CCOc1cc2[nH]c(=O)n(CCC(=O)NCc3ccc(OC)cc3)c(=O)c2cc1OCC,0.94 (inactive)

row,SMILES,fluorescence ratio
1,CCOc1ccc(N(CC(=O)OC)S(=O)(=O)c2c(C)noc2C)cc1,1.04 (inactive)
2,CCS(=O)(=O)N1CCCC(C(=O)NCc2ccc(C)cc2)C1 (stereo unspecified),0.99 (inactive)
3,CC1CCN(Cc2nc3c(c(=O)n(C)c(=O)n3C)n2Cc2cccc3ccccc23)CC1,1.06 (inactive)
4,CC(C)OCCCNC(=O)C1CC(=O)N(C2CCCCCCC2)C1 (stereo unspecified),0.98 (inactive)
5,N#CC1=C(N)Oc2cc(O)ccc2C1C1CCCCC1 (stereo unspecified),1.18 (inactive)
6,N#CCCn1ncc2ccccc21,0.9 (inactive)
7,COc1ccc(CCN(Cc2cc3cccc(C)c3[nH]c2=O)C(=O)N2CCCC2)cc1OC,1.08 (inactive)
8,CCOC(=O)n1c(SCC(=O)N(CC)CC)nc2ccccc21,0.99 (inactive)
9,CC1CCCC(N2CCN(C(=O)c3ccc(F)cc3)CC2)C1 (stereo unspecified),0.93 (inactive)
10,COc1ccc(CCNS(=O)(=O)c2ccc(C(=O)NCc3ccco3)cc2)cc1OC,1.03 (inactive)
11,Cc1cccn2c(=O)c3cc(C(=O)N4COCC4(C)C)n(C)c3nc12,1.08 (inactive)
12,COc1ccc(-c2nc(CS(=O)CC(=O)NCc3cccnc3)c(C)o2)cc1OC (stereo unspecified),0.78 (inactive)
13,O=c1[nH][nH]c(=O)c2cc(N3CCCC3)ccc12,1.01 (inactive)
14,COCCOC(=O)C1=C(C)N=c2s/c(=C\c3cccs3)c(=O)n2C1c1cccs1 (stereo unspecified),1.11 (inactive)
15,CCOc1ccc(Cn2nnc(C(=O)NCc3ccccc3)c2N)cc1,1.02 (inactive)
16,Cc1cc(N2C(=O)c3ccc(C(=O)NCc4ccccc4)cc3C2=O)no1,1.09 (inactive)
17,CCOC(=O)c1c(NC(=O)c2cccs2)sc(C)c1C,1.07 (inactive)
18,Cc1cc(C)c2c(n1)nn1c(N3CCN(c4cccc(Cl)c4)CC3)cc(C)nc21,1.1 (inactive)
19,CCN1CCCC1CNC(=O)Cn1cnc2ccc(S(=O)(=O)N3CCC(C)CC3)cc2c1=O (stereo unspecified),1.05 (inactive)
20,CC(=O)N(CC1CCCO1)C1(C(=O)NC2CCCC2)CCCCC1 (stereo unspecified),0.95 (inactive)
